# Measurements: the supplement of paper PMC7411640
# Structures can show the parent of a compound that is named as a salt.
# System: MDA-MB-468
# Test: phospho-S6 immunofluorescence (DAPI-normalised), per-plate z-score; higher = higher phospho-S6 signal (less pathway suppression)
# Details: 24 h
# Description: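 GPCR-targeted compound library (MedChemExpress HY-L006) tested on MDA-MB-468 PTEN-null TNBC cells in 384-well plates at 0.1, 1 or 10 uM, combined with vehicle, GDC0941 450 nM or lapatinib 1 uM, for 24 h. Phospho-S6 (S240/244) immunofluorescence normalised to DAPI and expressed as a per-plate z-score; values are the mean of biological triplicates.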
SMILES,phospho-S6 immunofluorescence (z-score) (co-treatment: GDC0941 450 nM),phospho-S6 immunofluorescence (z-score) (co-treatment: lapatinib 1 uM),phospho-S6 immunofluorescence (z-score) (co-treatment: vehicle)
O=C(O)CC1CCC2(CC1)CCN(c1cc(OC(F)(F)F)ccc1Cl)CC2 (compound 10 µM),0.09,0.11,0.22
"Cc1ccc(OCC(O)C(C)NC(C)C)c2c1CCC2 (configuration not stated) [ICI 118,551 (hydrochloride)] (compound 10 µM)",1.2,-1.56,0.46
"Brc1c(NC2=NCCN2)ccc2nccnc12 [UK 14,304 (tartrate)] (compound 10 µM)",0.91,1.2,0.14
OC[C@H]1O[C@@H](n2cnc3c(NCc4ccc(O)cc4)ncnc32)[C@H](O)[C@@H]1O [N6-(4-Hydroxybenzyl)adenosine] (compound 10 µM),-0.95,1.31,0.96
O=C(O[C@H]1CN2CCC1CC2)N1CCc2ccccc2[C@@H]1c1ccccc1 [Solifenacin (Succinate)] (compound 10 µM),1.65,1.13,-0.65
CC(=O)OCC(=O)[C@@]1(O)CC[C@H]2[C@@H]3CCC4=CC(=O)CC[C@]4(C)[C@H]3[C@@H](O)C[C@@]21C [Hydrocortisone (acetate)] (compound 10 µM),-0.25,1.4,-0.24
CCN1CCC[C@H]1CNC(=O)c1cc(S(N)(=O)=O)ccc1OC [Levosulpiride] (compound 10 µM),0.22,0.89,-0.63
CC(C)(C)NCC(O)COc1cccc2c1CCC(=O)N2 (configuration not stated) [Carteolol (hydrochloride)] (compound 10 µM),0.64,0.45,-0.38
Cc1ccc(NC(=S)NNc2c([N+](=O)[O-])cc(C(F)(F)F)cc2[N+](=O)[O-])cc1Cl (compound 10 µM),0.79,-0.44,-0.73
